Data as given in PubChem BioAssay (NCI).
Where “and” joins values, the source holds several entries; their conditions need not be identical. Identical values can stand only once. The panel holds about 83,000 compounds, 20% with a hit somewhere; the sample as a whole holds those more often.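 Step 1: grow cells in 96-well plates. Step 2: add test compound at a single concentration. Step 3: incubate 48 h. Step 4: record percent growth.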 Calls of active or inactive are those of the source. How the source made its calls: active means growth percent below 10; inactive means the rest.

test system: MDA-MB-468 breast; experiment: NCI-60 one-dose screen, 48 h (100 = growth as untreated, 0 = no growth, -100 = all killed); conditions: 10 µM unless noted

**Q.** With Clc1ccc(CNc2c3ccccc3nc3ccccc23)cc1 as the compound, how does the growth read?
**A.** 29.6% (inactive)

**Q.** With Cc1cccc(/C=C/c2nn3c(-c4ccco4)nnc3s2)c1 as the compound, how does the growth read?
**A.** 93.9% (inactive)

**Q.** For CC(=O)N1CCN(CCNC(=O)n2cc(-c3ccncc3)c(-c3ccc(O)c(Cl)c3)n2)CC1, which growth is on record?
**A.** 112% (inactive)

**Q.** Which growth does the source give for CN(C)CCCNC(=O)c1cncnc1Nc1ccc2c(ccn2Cc2cccc(F)c2)c1 here?
**A.** 52.6% (inactive)

**Q.** How did the growth turn out when NC(=S)CN1CCOCC1 was run?
**A.** 104% (inactive)

**Q.** With COC1=CC(c2ccc[nH]2)=N/C1=C\c1[nH]c(C)c(C(=O)CCCCC(=O)NC(C)(C)C)c1C as the compound, how does the growth read?
**A.** 33.9% (inactive)

**Q.** For O=c1ccc2nc(-c3ccccn3)nn(-c3ccccc3)c-2c1, which growth is on record?
**A.** -32.1% (active)

**Q.** For CC1(C)CC[C@]2(C(=O)N3CCCN(CC#N)CC3)CC[C@]3(C)C(=CC[C@@H]4[C@@]5(C)CC[C@H](O)C(C)(C)[C@@H]5CC[C@]43C)[C@H]2C1, which growth is on record?
**A.** 41.2% (inactive)

**Q.** Which growth does the source give for Nc1ncc(-c2ccc3ncnc(Nc4ccc(F)c(Cl)c4)c3c2)cn1 here?
**A.** -22.3% (active)

**Q.** With Cc1cc(Nc2nc(-c3ccc(F)cc3)nc3ccccc23)n[nH]1 as the compound, how does the growth read?
**A.** 58.2% (inactive)

**Q.** Which growth does the source give for COc1ccc(C(=O)C2C(c3ccc(OC)cc3)CN(C)C23C(=O)Nc2ccccc23)cc1 (stereo not given) here?
**A.** 95.4% (inactive)

**Q.** With CCOC(=O)c1ccc(Nc2ncnc3c2cnn3-c2cccc(F)c2)cc1 as the compound, how does the growth read?
**A.** 103% (inactive)

**Q.** How did the growth turn out when COc1cc(C(=O)Nc2cc3c(cc2Oc2cc(C)cc(C)c2)C(=O)N(C)[C@@H](CC(=O)N(C)O)C(=O)N3)c(Br)c(OC)c1OC was run?
**A.** -41.6% (active)

**Q.** With Cc1nc2cncc(C#Cc3cncc(C(=O)Nc4ccc(CN5CCN(C)CC5)c(C(F)(F)F)c4)c3)c2nc1C as the compound, how does the growth read?
**A.** 37.3% (inactive)

**Q.** Which growth does the source give for CSC1=Nc2c(c(C)c(-c3ccccc3)n2CCCC(=O)O)C2=NC(=O)C[C@H](C)N12 here?
**A.** 83.7% (inactive)

**Q.** How did the growth turn out when C#Cc1nc(C2=C(C)C(OC(C)=O)/C(=N/OC(C)=O)C2)cs1 (stereo not given) was run?
**A.** -60.7% (active)

**Q.** For O=Cc1c(OCc2cnnn2CC(=O)Nc2ccc(Br)cc2)ccc2ccccc12, which growth is on record?
**A.** 95.6% (inactive)

**Q.** With CCOC(=O)c1sc2nc(-c3cccc(OC)c3)nc(N3CCOCC3)c2c1C as the compound, how does the growth read?
**A.** 81.2% (inactive)

**Q.** With CC(C)(Sc1cc(C(C)(C)C)c(O)c(C(C)(C)C)c1)Sc1cc(C(C)(C)C)c(OC(=O)CCC(=O)O)c(C(C)(C)C)c1 as the compound, how does the growth read?
**A.** 47.4% (inactive)

**Q.** With ClC(Cl)c1nc(-c2ccco2)n2nc(-c3ccccc3)cc2n1 as the compound, how does the growth read?
**A.** -54.2% (active)

**Q.** Which growth does the source give for C[C@@H]1CC[C@@H]2[C@@H]1[C@H](OC(=O)/C=C/c1ccccc1)[C@]1(c3ccccc3)C[C@@H](NC(=O)CO)[C@@]2(C)O1 here?
**A.** 98.3% (inactive)

**Q.** Which growth does the source give for CCC(C)/C(=C\C#N)NCCCN/C(=C/C#N)C(C)CC (stereo not given) here?
**A.** 108% (inactive)

**Q.** CCOC(=O)C(=O)Nc1ccc2c(ccn2C(=O)c2cccc(F)c2)c1 was tested. Which growth did it give?
**A.** 89.5% (inactive)

**Q.** How did the growth turn out when COc1ccc(C(=O)C(Br)C(Br)C(=O)O)cc1 (stereo not given) was run?
**A.** 93% (inactive)

**Q.** Which growth does the source give for C=CC(=O)OCCCCCCCC here?
**A.** 106% (inactive)

**Q.** With O=C1NCC(Nc2ccc(Br)cc2Cl)C(=O)N1 (stereo not given) as the compound, how does the growth read?
**A.** 124% (inactive)

**Q.** Which growth does the source give for C=CCn1c(SCC(=O)Nc2cccc(C(=O)/C=C/c3cc(OC)c(OC)c(OC)c3)c2)nc2ccccc2c1=O here?
**A.** 35.3% (inactive)

**Q.** O=Cc1ccc(O)c(O)c1 was tested. Which growth did it give?
**A.** 93.4% (inactive)

**Q.** O=C(O)/C=C\C(=O)Nc1cccc2ccccc12 was tested. Which growth did it give?
**A.** 92.2% (inactive) and 111% (inactive)

**Q.** With Cc1cccc2c3c(sc12)C(c1ccc(Cl)cc1)C(C#N)=C(/N=C/c1ccc(Cl)cc1)O3 (stereo not given) as the compound, how does the growth read?
**A.** 10.9% (inactive)

**Q.** CC(=O)c1nc2ccccc2n1CCN1CCN(C)CC1 was tested. Which growth did it give?
**A.** -20.2% (active)

**Q.** c1ccc(CNc2ncnc3ccc(-c4cnc5[nH]ncc5c4)cc23)cc1 was tested. Which growth did it give?
**A.** 50.7% (inactive)

**Q.** How did the growth turn out when c1cc(-c2nc3ccc4[nH]ncc4c3c3c2CCCC3)[nH]n1 was run?
**A.** 43.6% (inactive)

**Q.** Which growth does the source give for N#Cc1c(-c2cccc(Cl)c2)cc(-c2cccnc2)[nH]c1=O here?
**A.** 49.3% (inactive)

**Q.** Which growth does the source give for COc1ccc2c(c1)CC[C@@H]1[C@@H]2CC[C@]2(C)[C@@H](O)C(=O)C[C@@H]12 here?
**A.** 109% (inactive)

**Q.** COc1ccc(C2=NN(C=O)C(c3ccc(OS(=O)(=O)c4ccc(C)cc4)c(OC)c3)C2)cc1 (stereo not given) was tested. Which growth did it give?
**A.** 18.1% (inactive)

**Q.** With NC(N)=Nc1ccc(Oc2cccc(NC(N)=Nc3ccc(I)cc3F)c2)cc1 as the compound, how does the growth read?
**A.** 35.5% (inactive)

**Q.** Which growth does the source give for Cc1nc2sccn2c1-c1csc(Nc2ccccc2Cl)n1 here?
**A.** 19% (inactive)

**Q.** With CC1OC(OC2C(OC3CCC4(C)C(CCC5(C)C4CC=C4C6CC(C)(C)CCC6(CO)C(O)CC45C)C3(C)C)OC(C(=O)O)C(OC3OC(COC4OC(CO)C(O)C(O)C4O)C(O)C(O)C3O)C2O)C(O)C(O)C1O (stereo not given) as the compound, how does the growth read?
**A.** -80.5% (active)

**Q.** With C/C(=N\NC(=O)c1ccncc1)c1ccccc1O as the compound, how does the growth read?
**A.** 13.1% (inactive) and 22.6% (inactive)
